Assay outcomes deposited in PubChem by ICCB-Longwood Screening Facility, Harvard Medical School.
The entries come from a sample that favours hits as a whole.
fixLJ activator: activators of Burkholderia fixLJ two-component system, primary screen, B. multivorans, GFP reporter. B. multivorans fixK-promoter GFP reporter, 18 h; active compounds read high. z-score (test concentration not listed). hit rate 0.3% among 29,000;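 active means replicate mean overnight rise in green fluorescent reporter signal, 3 or more SD over negative controls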
The depositor's hits bear a star.

SMILES	fixLJ activator
Cc1cc(NC2COCC2Cc2ccncc2)nc(N2CCCCC2)n1 (stereo unspecified)	0.96
COc1cc(C(c2c(C)[nH][nH]c2=O)c2c(C)[nH][nH]c2=O)ccc1OC(=O)c1ccccc1OC	0.53
CCOc1ccc(-c2nn(-c3ccc(F)cc3)c3c2cnc2ccc(F)cc23)cc1	-1.63
Cn1nc(C(=O)O)c2c1CCN(C(=O)CSc1ccncc1)C2	-0.87
CCc1ccc2occ(CC(=O)Nc3nnc(SC)s3)c2c1	-0.26
COc1c(Cl)cc(Cl)cc1CN1C[C@H]2COC[C@@H](C1)C(=O)N2	0.05
Cc1ccc(S(=O)(=O)c2nc(-c3ccccc3Cl)oc2N2CCCCCC2)cc1	1.15
O=C(c1ccccc1N1CCS(=O)(=O)CC1)N1CCOC(C(F)(F)F)C1 (stereo unspecified)	-5.14
O=C(c1n[nH]c(=O)c2ccccc12)N1CCc2nnc(Cc3cccnc3)n2CC1	0.01
CCC(C)Sc1oc(-c2ccco2)nc1S(=O)(=O)c1ccc(C)cc1 (stereo unspecified)	5.48*
CCCCCCc1cc2cc(-c3nnc(-c4ccc(C)cc4)o3)c(=O)oc2cc1O	8.58*
CC(C)c1ccc(C2Sc3ccccc3NC3=C2C(=O)c2ccccc23)cc1 (stereo unspecified)	2.65
CCOc1cc(C(c2c(C)[nH]n(-c3ccccc3)c2=O)c2c(C)[nH]n(-c3ccccc3)c2=O)ccc1O	3.29*
COc1ccccc1C(=O)Nc1c(C(=O)c2ccccc2)oc2ccccc12	3.74*
Cc1ccc(NC(=O)c2ccccc2Br)c(C(=O)c2ccccc2)c1	0.54
COc1ccc(C2=NC(c3ccccc3)=Nc3ccc(C)cc3N2)cc1	-0.44
CC(C)n1cnnc1CCNC(=O)c1ccc(-c2cc(=O)[nH]c(N)n2)cc1	0.09
CCc1ccc(C2Sc3ccccc3NC3=C2C(=O)c2ccccc23)cc1 (stereo unspecified)	3.32*
COc1ccc(Nc2cc(C(=O)NCCCN(C)C3CCCCC3)c3ccccc3n2)cc1	-1.1
O=C(C1CCC1)N1CCCn2nc(CNc3ncnc4c3CCC4)cc2C1	0.38
O=c1oc2c3c(ccc2c2ccccc12)OCN(Cc1cccc(Cl)c1)C3	-0.72
Cc1ccc(S(=O)(=O)N(CCc2ccccc2)CC(=O)Nc2ccc(Br)cc2)cc1	3.11*
O=C(Cn1ncc2c3ccccc3n(Cc3ccccc3F)c2c1=O)N1CCCCC1	-0.13
O=C(Cn1ncc2c3ccccc3n(Cc3ccccc3F)c2c1=O)N1CCCCCC1	-0.94
CN(C)c1ncnc2c1CCN(C(=O)Cc1cn3ccsc3n1)C2	-1.15
SMILES	fixLJ activator
COc1ccc(OC)c(Nc2cc(C(=O)NCc3ccccc3)c3ccccc3n2)c1	4.2*
CCCCC(=O)OC1=C(C(=O)c2ccccc2)N(C)S(=O)(=O)c2ccccc21	2.27
CCn1c(N2CC(N)C(C3CC3)C2)nc2cc(C(=O)O)cnc21 (stereo unspecified)	1.38
NC(=O)c1ccc(OC2COCCC2NC(=O)C2CC2)cc1 (stereo unspecified)	-0.37
COCC1CCCN1S(=O)(=O)c1ccc2c(c1)CN(C(=O)C(C)(C)C)CC2 (stereo unspecified)	-3.73
COc1ccc(NC2=C(c3ccccc3)C(=O)c3ccccc32)cc1Cl	3.77*
CCc1ccc2occ(CC(=O)Nc3ccc(C)c(C)c3)c2c1	3.44*
COc1ccccc1NC(=O)c1cc2c(C)nn(-c3ccccc3)c2s1	0.48
Cc1ccc(NC(=O)Cc2coc3ccc(C(C)C)cc23)cc1Cl	-1.65
COc1ccccc1NC(=O)CSc1oc(-c2cccs2)nc1S(=O)(=O)c1ccc(Br)cc1	-1.57
Cc1n[nH]c(C)c1CCCNC(=O)Nc1ccc(OC2CCN(C)CC2)cc1	0.45
COc1cccc2c1OCC(C(=O)NCC1(c3cccc(F)c3)CCOCC1)C2 (stereo unspecified)	0.71
CCN(CC)c1ccc2cc(-c3nnc(-c4cccc(Cl)c4)o3)c(=O)oc2c1	-8.86
CCc1cc(N2CCN(c3cc(=O)[nH]c(N)n3)CC2)n2nccc2n1	0.54
O=C(Cn1ncc2c3ccccc3n(Cc3ccc(Cl)cc3)c2c1=O)N1CCCCCC1	6.38*
Cc1ccccc1-n1cc(CN(C)C(=O)c2cc(O)cc(OCC3CC3)c2)cn1	-0.93
COc1ccc(Nc2cc(C(=O)NCCc3ccc(C)cc3)c3ccccc3n2)c(OC)c1	-0.96
Cc1ccc(NC(=O)c2ccc3c(c2)NC(=O)c2ccccc2S3)cc1	-1.44
O=C(Nc1cccc2cccnc12)c1ccccc1[N+](=O)[O-]	-1.96
CCOC(=O)C1CCN(C(=O)Cn2ncc3c4ccccc4n(Cc4ccccc4)c3c2=O)CC1	-2.37
COc1cccc(-c2nnc(-c3cc4cc(Cl)ccc4oc3=O)o2)c1	-0.27
COCCNC(=O)CCn1c(=O)c2cc(OC)c(OC)cc2n(CC(=O)Nc2ccccc2C)c1=O	0.19
Cc1nnc(SCC(=O)NCc2ccc3[nH]c(=O)[nH]c3c2)s1	1.42
CC(C)c1ccc(C(C)NC(=O)N2CCN(Cc3nccn3C)CC2)cc1 (stereo unspecified)	0.61
COc1ccc(-c2cc(C(=O)Nc3ccc4c(c3)OCO4)no2)cc1	-2.85
SMILES	fixLJ activator
COc1ccc(NC(=O)CSc2oc(-c3cccs3)nc2S(=O)(=O)c2ccccc2)c(OC)c1	3.66*
CC(C)c1nnsc1CNC(=O)Nc1ccc(S(C)(=O)=O)cc1	-0.34
Cc1cn2c(=O)cc(COc3ccc(NC(=O)c4ccccc4C)cc3)nc2s1	3.44*
CCN1CC2(CCN(C(=O)c3ccc(O)c(OC)c3)CC2)OC1=O	-0.42
CCC[C@]1(C(=O)O)CCN(C(=O)c2c(CC)noc2C)CC1O (stereo partly specified)	-1.87
CC1CCC(NC(=O)Cn2ncc3c4ccccc4n(Cc4ccc(Cl)cc4)c3c2=O)CC1 (stereo unspecified)	2.94
CCc1c(C)noc1NC(=O)C1CC(=O)OC12CCCCC2 (stereo unspecified)	-1.97
CCc1n[nH]c(CN2CCCC2c2nc(-c3cccnc3)no2)n1 (stereo unspecified)	0.25
NC[C@@H]1O[C@H](O[C@H]2[C@@H](O)[C@H](O[C@@H]3[C@@H](O)[C@H](N)C[C@H](N)[C@H]3O[C@H]3O[C@H](CN)[C@@H](O)[C@H](O)[C@H]3N)O[C@@H]2CO)[C@H](N)[C@@H](O)[C@@H]1O	0.31
CCCC(=O)Nc1cccc(NC(=O)N2CCC(F)(F)CC2)c1	-1.44
COc1ccc(OC)c(NC2=C(c3ccccc3)C(=O)c3ccccc32)c1	-0.05
Cc1ccccc1Cn1c2ccccc2c2cnn(CC(=O)NC3CCCCCC3)c(=O)c21	-1.25
Cn1ccnc1CN1CCN(Cc2ccncc2)C2CS(=O)(=O)CC21 (stereo unspecified)	-0.77
CCSc1ncc(Cl)c(C(=O)N(Cc2ccccc2)c2ccc(OC)cc2)n1	2.22
Clc1ccc(CN2CCC(CNc3ncnc4onc(-c5ccc(Cl)cc5)c34)CC2)cc1	-1.33
O=S(=O)(c1ccccc1)c1nc(-c2ccccc2Cl)oc1N1CCCCCC1	3.2*
Cc1ccc(S(=O)(=O)c2nc(-c3ccco3)oc2SCc2ccccc2Cl)cc1	0.63
CC(C)c1nc(C2CC(=O)N(CCN(C)C)C2)n(C(C)(C)C)n1 (stereo unspecified)	-1.16
CCOc1cc(C)c(Cl)cc1S(=O)(=O)N(C)CC1(CO)CCC1	-0.38
O=C(Cn1ncc2c3ccccc3n(Cc3ccc(Cl)cc3)c2c1=O)NC1CCCCCC1	10.7*
